High-throughput results from PubChem.
A selection: hits, their analogues and other compounds. The true share with any hit is near 21%.
ELG1 repair inh: ELG1-dependent DNA repair inhibition; Potency, µM (titrated, usually from 46.1 µM), most hits filed as inhibitors; actives 2.3% (n = 330,000); HEK293T ELG1-luciferase reporter, luminescence, 16 h; DNA damage induced by 5-fluorouridine; also: nearly all actives have a fitted effect of over 55% in size
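In this reporter screen, reduction of luminescence relative to DMSO vehicle indicated activity. Compounds and 5-fluorouridine were added together to 2,000 cells per well, incubated for 16 hr at 37 °C, then developed with ONE-Glo.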
DT40 TDP1 no CPT: qHTS for Inhibitors of human tyrosyl-DNA phosphodiesterase 1 (TDP1): qHTS in cells in absence of CPT; DT40 Tdp1-/- hTDP1 cells, no CPT, ATP luminescence, 48 h; Potency, µM (highest dose often 46.2 µM), usual class: inhibitors; actives 15% (n = 420,000); also: nearly all actives have a fitted effect of over 55% in size
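Growth of hTDP1-complemented DT40 Tdp1-knockout cells is measured by ATP luminescence after at least 48 hr compound exposure at 37 °C, with DMSO substituting for the 20 nM CPT used in the parallel screen.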
Gal4-VP16 FLuc: inhibits Gal4-VP16 luciferase reporter, ROR gamma counter-screen; Drosophila S2 Gal4-VP16 UAS-luciferase, luminescence, 20 h; Potency, µM (doses to about 53.6 µM), usual class: inhibitors; actives 3.5% (n = 310,000); AID 2546;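 also: Gal4-VP16 expression switched on by copper sulfate through the metallothionein promoter; nearly all actives have a fitted effect of over 50% in size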
RORgamma inh: blocks mouse ROR gamma transcriptional activity. Drosophila S2 Gal4-RORgamma UAS-luciferase reporter, 20 h. actives 5.4% (n = 310,000). Potency, µM (titrated, usually from 53.6 µM), usual class: inhibitors. P51450; also: nearly all actives have a fitted effect of over 60% in size
Target sequence (P51450 whole entry, looked up, the tested form may be a part): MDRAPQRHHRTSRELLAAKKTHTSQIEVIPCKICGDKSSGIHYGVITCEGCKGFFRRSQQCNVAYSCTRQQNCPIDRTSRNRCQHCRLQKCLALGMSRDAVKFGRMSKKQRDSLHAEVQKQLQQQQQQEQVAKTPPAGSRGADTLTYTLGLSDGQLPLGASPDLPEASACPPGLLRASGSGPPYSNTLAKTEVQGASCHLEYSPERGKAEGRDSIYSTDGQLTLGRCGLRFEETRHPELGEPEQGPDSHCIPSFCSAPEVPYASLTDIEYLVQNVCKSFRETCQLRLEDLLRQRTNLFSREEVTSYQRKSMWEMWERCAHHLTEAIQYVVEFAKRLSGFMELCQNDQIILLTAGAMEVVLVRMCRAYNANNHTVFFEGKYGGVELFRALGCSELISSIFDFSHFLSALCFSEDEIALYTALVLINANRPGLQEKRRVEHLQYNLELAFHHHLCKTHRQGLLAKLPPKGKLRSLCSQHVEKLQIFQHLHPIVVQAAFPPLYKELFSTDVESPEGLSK
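Using a luciferase readout, inhibitors were identified by reduced reporter activity in Drosophila cells coexpressing a copper-inducible Gal4–ROR gamma fusion and UAS-driven Photinus luciferase, incubated 20 hr after 700 uM copper sulfate.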
IL-1B inflam inh: inhibitors of inflammasome signaling (IL-1 beta secretion); actives 4.7% (n = 360,000); AID 743279; THP-1 LPS/ATP IL-1B secretion, AlphaLISA, 16 h; hits give low values; activity change, % at 57.5 µM; in the data active = activity change below about -50%; inconclusive = mostly about -30% to -49%
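THP-1 cells pretreated 1 hr with compounds (up to 57.5 uM final), then stimulated with LPS (250 ng/mL final) plus ATP (1.25 mM final); secreted IL-1B measured by AlphaLISA after 16 hr, decreased signal indicating inhibition.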
TDP1 cell CPT: DT40-hTDP1 cell growth loss with CPT | actives 12% (n = 420,000) | chicken DT40 Tdp1-/-;hTDP1 cells + 20 nM CPT, ATP luminescence, 48 h | AID 686979 | Potency, µM (highest dose often 46.2 µM), actives largely listed as inhibitors; also: nearly all actives have a fitted effect of over 55% in size
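Cell growth measured by CellTiter-Glo luminescence after a minimum 48 h, 37 C compound exposure with 20 nM CPT in Tdp1-knockout DT40 cells stably expressing hTDP1, seeded 400/well; qHTS titration format.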
Large screens that a line does not name were inactive. Unless noted, calls follow the shape of the dose curve; as a rule, active = well fitted curve in the direction sought with a large enough effect; inconclusive = small, poorly fitted or top-dose-only effect, or another doubt; inactive = no such curve, though single readings can be large; an effect the other way counts as inactive or inconclusive.

O=C(NN1C(=O)c2ccccc2NC1c1ccccn1)c1ccc([N+](=O)[O-])cc1 (stereo not given)	none
Cn1c(=O)c2c(nc(N/N=C/c3ccc(OC(=O)c4ccco4)cc3)n2Cc2ccccc2)n(C)c1=O	ELG1 repair inh 20.6µM, DT40 TDP1 no CPT 8.2µM, Gal4-VP16 FLuc inconclusive, TDP1 cell CPT 11.6µM
COc1cc(CN(C)CCc2ccccc2)ccc1OCc1ccccc1	DT40 TDP1 no CPT 26µM, IL-1B inflam inh inconclusive, TDP1 cell CPT inconclusive
CC(C)Sc1nc2c([nH]1)c(=N)ncn2Cc1ccccc1	none
Cc1ccc(C(=O)Nc2c(C(=O)NCc3ccc(Cl)cc3)sc3nc(C)cc(C)c23)cc1	DT40 TDP1 no CPT 13µM, TDP1 cell CPT 9.2µM (no result: ELG1 repair inh, Gal4-VP16 FLuc, RORgamma inh, IL-1B inflam inh)
Cc1nnc2c(N(C)S(=O)(=O)c3ccccc3)nc3ccccc3n12	ELG1 repair inh inconclusive
CCCN1C(=O)c2cc(C(=O)Nc3ccccc3C)ccc2C1Nc1ccccc1C (stereo not given)	ELG1 repair inh 23µM, DT40 TDP1 no CPT inconclusive, TDP1 cell CPT inconclusive
O=C(CNc1cc(S(=O)(=O)N2CCOCC2)ccc1NCC1CCCO1)Nc1ccc(C(F)(F)F)cc1 (stereo not given)	ELG1 repair inh inconclusive, DT40 TDP1 no CPT inconclusive, IL-1B inflam inh -62, TDP1 cell CPT inconclusive (no result: Gal4-VP16 FLuc, RORgamma inh)
